This is a sample that favours compounds with a hit; in the whole collection about 6.7% have one here.
SW480 rerep: induces DNA re-replication in SW480 colon adenocarcinoma cells; SW480 DNA re-replication, Hoechst DNA content imaging, 48 h; AID 624297; Potency, µM (series often up to 46.1 µM), usual class: activators; 1.8% of 340,000 active; also: nearly all actives have a fitted effect of over 55% in size
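Image-based DNA-content assay: after two days of treatment, nuclei were labelled with the DNA dye Hoechst and imaged, and hits were compounds raising the count of nuclei showing high fluorescence intensity.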
KB-3-1 tox: kills parental KB-3-1 adenocarcinoma cells; KB-3-1 viability, CellTiter-Glo ATP luminescence, 72 h; Potency, µM (doses to about 46.1 µM), hits mostly cytotoxic; 1.4% of 400,000 active; also: nearly all actives have a fitted effect of over 60% in size
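Viability of parental KB-3-1 cells, measured by CellTiter-Glo luminescence, followed a 72 h incubation at 37 °C with pinned compounds in phenol-red-free DMEM containing 10% FBS.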
PINK1 expr mod: changes PINK1 expression; PINK1 immunofluorescence, high-content cytometry, 24 h; Potency, µM (top dose mostly 76.6 µM), most hits filed as activators; 0.2% of 410,000 active; AID 624263; active = well fitted activation curve with a large enough effect; inconclusive = small, poorly fitted or top-dose-only effect; cell line not stated here; also: nearly all actives have a fitted effect of over 65% in size
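Readout is PINK1 immunofluorescence, quantified alongside mitochondrial, cell and nuclear markers by laser-scanning microplate cytometry. Cells from a stable line were exposed to compound titrations (5 concentrations) for 24 hours, with CCCP controls.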
KB-V1 MDR tox: KB-V1 MDR subline cytotoxicity; KB-V1 MDR cells viability, CellTiter-Glo, 72 h; 3.4% of 400,000 active; Potency, µM (top dose mostly 46.1 µM), actives largely listed as cytotoxic; also: nearly all actives have a fitted effect of over 60% in size
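KB-V1 MDR subline cells in DMEM (phenol-red free, 10% FBS) exposed to compounds in qHTS concentration series for 72 h at 37 degrees C. Viability read by CellTiter-Glo luminescence; concentration-effect curves fitted after normalization and correction.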
MCF10A rereplic: induces DNA re-replication in MCF 10a normal breast cells | Potency, µM (titrated, usually from 46.1 µM), usual class: activators | 2.9% of 350,000 active | MCF 10A DNA re-replication, Hoechst nuclear intensity, 48 h; also: nearly all actives have a fitted effect of over 50% in size
Of the large screens only hits and unclear results are named; the others gave an inactive call. Unless noted, calls follow the shape of the dose curve; as a rule, active = well fitted curve in the direction sought with a large enough effect; inconclusive = small, poorly fitted or top-dose-only effect, or another doubt; inactive = no such curve, though single readings can be large; an effect the other way counts as inactive or inconclusive.

Cc1csc(NC(=O)Cc2coc3cc(C)c(C(C)C)cc23)n1	SW480 rerep inconclusive, KB-3-1 tox inconclusive, KB-V1 MDR tox inconclusive, MCF10A rereplic inconclusive
O=C(CCCn1c(=O)[nH]c2cc(Cl)ccc2c1=O)NC1CCCCCC1	KB-V1 MDR tox 21µM
O=C(CN1CCSC1=NCc1ccccc1)c1ccc(Cl)cc1	KB-V1 MDR tox 16.4µM
CCOC(=O)c1c(NC(=O)CSc2nnnn2C)sc(C)c1-c1ccc(C)cc1	KB-3-1 tox inconclusive, KB-V1 MDR tox 13µM, MCF10A rereplic inconclusive
CC(C)Cc1cc(C(C)(C)C)ccc1OC(=S)N(C)C	KB-3-1 tox inconclusive, KB-V1 MDR tox inconclusive
CCCN1CCN(C(=O)c2ccc(Sc3ccc(C)cc3)c(NC(C)=O)c2)CC1	PINK1 expr mod inconclusive
C/C(=N\N1CCN(C2c3ccccc3-c3ccccc32)CC1)c1ccncc1	KB-3-1 tox inconclusive, KB-V1 MDR tox 18.4µM
CN(C)S(=O)(=O)Oc1ccsc1C(=O)Nc1cccc(Cl)c1	KB-3-1 tox inconclusive, KB-V1 MDR tox 21µM
CCCN1CNc2c(c(=O)[nH]c(=S)n2CCC)C1	none (no result: SW480 rerep, KB-3-1 tox, KB-V1 MDR tox, MCF10A rereplic)
CC(NC(C)c1ccccc1Cl)C(=O)Nc1cccc(S(=O)(=O)N2CCCCC2)c1 (centres undefined)	KB-V1 MDR tox inconclusive
O=C(NCc1ccc(Cl)cc1)c1ccc(-c2ccccc2C(F)(F)F)o1	PINK1 expr mod inconclusive, MCF10A rereplic 23.1µM
CCOC(=O)N1CCN(Cc2nc(-c3ccc(Cl)cc3)no2)CC1	none
O=C(CN(Cc1ccccc1F)S(=O)(=O)c1ccc(Cl)cc1)NCCC1=CCCCC1	KB-3-1 tox inconclusive, KB-V1 MDR tox 6.5µM, MCF10A rereplic inconclusive
Cc1ccsc1C(=O)NCC(c1cccs1)N1CCOCC1 (centres undefined)	KB-V1 MDR tox inconclusive (no result: SW480 rerep, MCF10A rereplic)
CCCCOc1ccc(-c2cc(C(=O)NNC(=S)NCC)c3ccccc3n2)cc1	KB-3-1 tox 7.31µM, KB-V1 MDR tox 6.51µM
CC(C)(C)NC(=O)CN(Cc1cccs1)C(=O)c1csnn1	none
CN(C)c1cccc(S(=O)(=O)N2CCCN(S(=O)(=O)c3ccc4c(c3)OCCO4)CC2)c1	none (no result: SW480 rerep, PINK1 expr mod, MCF10A rereplic)
O=C(CCc1nc2ccccc2c(=O)[nH]1)Nc1ccc(Cl)c(Cl)c1	KB-V1 MDR tox 21µM
Cc1cc(C)cc(NC(=O)CN2CCCN(S(=O)(=O)c3ccc(Br)s3)CC2)c1	KB-3-1 tox inconclusive, KB-V1 MDR tox 2.9µM
Cc1ccc(NC(=O)CCNC(=O)c2ccc([N+](=O)[O-])cc2)cc1C	none
CCc1nnc(NC(=O)CSc2nnc(-c3ccccc3O)n2-c2ccc(C)cc2C)s1	SW480 rerep 18µM, KB-3-1 tox inconclusive, KB-V1 MDR tox 18µM, MCF10A rereplic 9.2µM
Cc1ccc(Cc2c(-c3ccc(F)cc3)nc3c(Cl)cc(C(F)(F)F)cn23)cc1	KB-3-1 tox inconclusive (no result: SW480 rerep, MCF10A rereplic)
CSc1ccc(CN(C)CC(=O)NC(=O)NC(C)(C)C)cc1	none
CCOc1ccc2nc(NC(=O)CSc3ccc(Cl)cc3)sc2c1	KB-V1 MDR tox inconclusive
O=C(O)c1ccccc1SC1=NS(=O)(=O)c2ccccc21	KB-V1 MDR tox inconclusive (no result: SW480 rerep, PINK1 expr mod, MCF10A rereplic)
O=C(Cn1ccc2cc(S(=O)(=O)N3CCCCCC3)ccc21)NCc1ccccc1Cl	none (no result: SW480 rerep, MCF10A rereplic)
COC(=O)c1c(C)[nH]c(C(=O)C(C)OC(=O)c2cc(C)oc2C)c1C (centres undefined)	none (no result: KB-3-1 tox, KB-V1 MDR tox)
CCOc1cc(/C=N/NC(=O)N/N=C/c2ccc(O)c(OCC)c2)ccc1O	SW480 rerep inconclusive, KB-3-1 tox 6.51µM, MCF10A rereplic inconclusive
CN(C(=O)COC(=O)c1ccc(S(=O)(=O)N2CCCCCC2)cc1)c1ccccc1	none (no result: SW480 rerep, MCF10A rereplic)
COc1ccc(Cl)cc1NC(=O)Cn1c(=O)n(Cc2cccs2)c(=O)c2cccnc21	none (no result: SW480 rerep, MCF10A rereplic)
COc1cc2c3nnc(-c4ccccc4)c-3cn(Cc3ccc(F)cc3)c2cc1OC	SW480 rerep 18µM, MCF10A rereplic inconclusive
COc1ccc(CCNC(=O)C(=O)NCC2CCCN2S(=O)(=O)c2ccccc2)cc1 (centres undefined)	SW480 rerep 4.61µM, MCF10A rereplic inconclusive
COC(=O)c1ccc(/C=C(\C#N)c2ccccn2)cc1	KB-3-1 tox inconclusive, MCF10A rereplic inconclusive
COc1cccc(Nc2c3c(nc4c(-c5ccccc5)c(C)nn24)CCC3)c1	SW480 rerep inconclusive, KB-3-1 tox inconclusive, KB-V1 MDR tox 18.4µM, MCF10A rereplic 20.6µM
CSCC[C@H](NC(=O)[C@@H]1Cc2c([nH]c3ccccc23)C2c3ccccc3C(=O)N21)C(=O)NCC1CCCO1 (some centres undefined)	MCF10A rereplic inconclusive
COc1ccc(CCNC(=O)c2cc3c(=O)n4cccc(C)c4nc3n(CCCN3CCOCC3)c2=N)cc1	SW480 rerep 2.59µM, MCF10A rereplic inconclusive
Cc1ccccc1N=C/C=C1\N(C)c2ccccc2C1(C)C	SW480 rerep inconclusive, KB-V1 MDR tox 23µM, MCF10A rereplic inconclusive
CN(Cc1ccc(F)cc1)C(=O)CNC(=O)c1ccc2c(c1)OCO2	none
Cc1cc[n+](CC(=O)c2ccc(F)cc2)c2ccccc12	none (no result: SW480 rerep, PINK1 expr mod, MCF10A rereplic)
O=C1NC(=S)SC1=Cc1ccc(F)cc1	PINK1 expr mod inconclusive (no result: KB-3-1 tox, KB-V1 MDR tox)
Cc1ccccc1-c1ccc2ncnc(NCCN3CCOCC3)c2c1	none (no result: SW480 rerep, KB-3-1 tox, KB-V1 MDR tox, MCF10A rereplic)
COc1ccc(Nc2ccnc3ccccc23)cc1	KB-V1 MDR tox inconclusive
O=C(c1cc2ccccc2oc1=O)N(Cc1ccco1)CC1CCCO1 (centres undefined)	KB-V1 MDR tox 12µM
COc1ccc(-n2nnnc2SCC(=O)c2ccc3c(c2)OCCO3)c(OC)c1	KB-V1 MDR tox 9.2µM
COc1cccc(CSc2nc3ccccc3cc2C=O)c1	SW480 rerep 1.3µM, KB-3-1 tox inconclusive, KB-V1 MDR tox inconclusive, MCF10A rereplic 13µM
COc1ccccc1OCCN1CSC(=S)N(C)C1	SW480 rerep 2.59µM, KB-3-1 tox 5.17µM, KB-V1 MDR tox inconclusive, MCF10A rereplic 7.31µM
c1ccc(CNc2ncnc3c2oc2ccccc23)nc1	KB-V1 MDR tox 20.6µM
CCN(CC)CCCNc1nc(-c2ccccc2)nc2ccccc12	none (no result: PINK1 expr mod)
CC(=O)N(CCC(c1ccco1)C(C)C)Cc1ccc(Cl)cc1 (centres undefined)	KB-V1 MDR tox inconclusive, MCF10A rereplic 4.11µM
Cc1ccc(/C=N/NC(=O)CN2CCN(S(=O)(=O)c3ccc(Br)cc3)CC2)s1	KB-V1 MDR tox inconclusive

Screening data deposited in PubChem by National Center for Advancing Translational Sciences (NCATS).
